Experiment [1] deals with Lysosomal acid glucosylceramidase (Homo sapiens) (UniProt P04062). The experiment can be described thus: Glucocerebrosidase-p2 (AID 348; in the data active means potency below about 10 µM; further: potency means the concentration at half of the fitted maximal effect). The following applies: purified GBA, blue fluorogenic substrate, 40 min. The method, boiled down: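 Normal human glucocerebrosidase (0.2 nM) with blue fluorogenic substrate (80 uM final) in citrate/phosphate pH 5.9 with 10mM sodium taurocholate, 0.01% tween-20; 40 min RT, NaOH/glycine stop; fluorescence Ex 365/Em 440; AC50 from a titration from 0.6 nM upwards.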

A short description of experiment [2]: AP1 Signaling Pathway (AID 357; active means well fitted curve in either direction with a large enough effect, not every such curve was filed as active;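 further: ME-180 reporter cells stimulated with EGF at its EC50 level; on the % scale 0 is the no-effect control and ±100 the full control effect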). Conditions: ME-180 AP-1-bla reporter, EGF-induced, beta-lactamase ratio, 5 h; at 7.69 µM (top of the series) unless noted. A digest of the protocol:
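In this screen, ME-180 cells in Opti-MEM with 0.5% dialyzed FBS received EC50 EGF and compound titrations for 5 h. AP-1 reporter beta-lactamase was detected via CCF4 ratio, giving AC50 for positive and negative modulators.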

Experiment [3] deals with Cytochrome P450 1A2 (Homo sapiens) (UniProt P05177). The experiment can be described thus: p450-cyp1a2 (AID 410; calls by dose curve; further: potency means the concentration at half of the fitted maximal effect). The following applies: recombinant CYP1A2, luciferin-ME demethylation, luminescence; series mostly up to 57 µM. A digest of the protocol:
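20nM CYP1A2, 100uM Luciferin-ME (=Km), 100mM KPO4; cpd 10 min RT; +NADPH regen, 60 min RT; stop/detect 20 min; luminescence. Normalized to furafylline 57 uM = full inhibition.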

Experiment [4] is described as follows: NFAT Signaling Pathway (AID 444; active means well fitted curve in either direction with a large enough effect, not every such curve was filed as active;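 further: carbachol stimulus at about its EC50 of 1 µM final; on the % scale 0 is the no-effect control and ±100 the full control effect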). The following applies: Jurkat NFAT-bla M1, carbachol, beta-lactamase ratio, 5 h; at 7.69 µM (top of the series) unless noted. A digest of the protocol:
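Jurkat cells carrying an NFAT-driven β-lactamase reporter and co-transfected muscarinic M1 receptor were treated with compound plus carbachol (1 uM final, an EC50 level) for 5 h at 37 °C. CCF4 loading followed for 1 h at RT; 460/530 nm ratio gave %activity.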

Experiment [5] can be described thus: Stat Signaling Pathway (AID 446; active means well fitted curve in either direction with a large enough effect, not every such curve was filed as active;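 further: ME-180 cervical cancer cells given 40 pM IL-6 alongside compound; SIE-controlled beta-lactamase reporter measured as 460/530 nm FRET emission ratio; on the % scale 0 is the no-effect control and ±100 the full control effect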). The following applies: ME-180 (cervical carcinoma) SIE beta-lactamase reporter, IL-6 stimulated, 5 h; at 7.69 µM (top of the series) unless noted. A digest of the protocol: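 Emission at 460 and 530 nm (excitation 405 nm) reports SIE-controlled beta-lactamase in ME-180 cells. Cells received compound with 40 pM IL-6 for 5 hrs at 37 C; data scaled between 300 pM IL-6 and 125 nM JAK-inhibitor controls.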

In experiment [6] the target is Glucocorticoid receptor (Homo sapiens) (UniProt P04150). The experiment can be described thus: GR-GFP Redistribution (AID 450;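 active means compounds whose dose series gives a full or clear partial fitted curve of increased nuclear translocation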; further: potency means the concentration at half of the fitted maximal effect). Conditions: U2OS GR-GFP nuclear translocation, laser cytometry, 2 h.
The target is the same in experiment [7]. The experiment can be described thus: GR-EFC Redistribution (AID 451; calls by dose curve; further: potency means the concentration at half of the fitted maximal effect). The following applies: CHO-K1 GR-EFC translocation, beta-gal luminescence, 2 h. The method, boiled down: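 CHO-K1 cells stably expressing nuclear-localized β-gal enzyme acceptor and GR fused C-terminally to the enzyme donor fragment; ligand-driven nuclear translocation restores β-gal by complementation. Compounds titrated up to 46 uM final, 2 h at 37 °C; luminescence read.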

For experiment [8], the target named is Mitogen-activated protein kinase 10 (Mus musculus) (UniProt Q61831). The experiment can be described thus: JNK3 AlphaScreen Assay (AID 530; active means well fitted curve in either direction with a large enough effect, not every such curve was filed as active;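 further: kinase came from lysate of stimulated human HepG2 cells; signal reports phosphorylation of biotinylated GST-cJun 1-79 at Ser73 with 10 µM ATP; on the % scale 0 is the no-effect control and ±100 the full control effect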). The following applies: JNK3 lysate, c-Jun phosphorylation; series mostly up to 57.1 µM. A digest of the protocol:
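Biotinylated GST-cJun(1-79) served as substrate for JNK3 in HepG2 lysates stimulated with IL-1beta and TNF-alpha. ATP was 10 uM final, pH 7.6. Ser73 phosphorylation was quantified by AlphaScreen (680 nm excitation).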
On the technique in general: In Alpha technology, singlet oxygen from a donor bead excites a nearby acceptor bead.

Experiment [9] addresses Cytochrome P450 3A4 (Homo sapiens) (UniProt P08684). The experiment can be described thus: qHTS Assay for Inhibitors and Substrates of Cytochrome P450 3A4 (AID 884). Further: potency means the concentration at half of the fitted maximal effect; nearly all actives have a fitted effect of over 50% in size. The following applies: recombinant CYP3A4, Luciferin-PPXE luminescence; series mostly up to 57.1 µM. The method, boiled down: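 Luminescent readout of luciferin produced by CYP3A4 (20 nM) dealkylation of Luciferin-PPXE, 25 uM (its KM). NADPH-driven reaction ran 60 min at RT after 10 min compound preincubation; data scaled to 57 uM ketoconazole as 100% inhibition.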
Background: In qHTS, concentration-response curves come from the screen itself.

The target is the same in experiment [10]. The experiment can be described thus: qHTS Assay for Activators of Cytochrome P450 3A4 (AID 885). Further: nearly all actives have a fitted effect of over 65% in size. Conditions: recombinant CYP3A4, Luciferin-PPXE luminescence, 60 min; series mostly up to 57.1 µM. The method, boiled down: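 Activators are scored by enhanced luminescence from CYP3A4 conversion of luciferin-PPXE (25uM, equal to KM) to luciferin, after 60 min at RT with an NADPH-regenerating system.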

Experiment [11] can be described thus: Confirmation and Secondary Assay for Modulators of Hemoglobin Beta Chain Splicing at IVS2 654 locus (AID 910). Further: % of control where 0% means no effect. The following applies: HeLa EGFP-654 splicing reporter, GFP fluorescence, 48 h; series mostly up to 38.3 µM. The method, boiled down:
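HeLa cells stably carrying EGFP interrupted by mutant beta-globin IVS2-654 intron (CMV-driven) were treated with compound for 2 days at 37C; corrected splicing was scored as total peak GFP intensity per well (488 nm excitation, 500-520 nm emission).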

Experiment [12] in a line: Confirmation and Secondary Assay for Modulators of Hemoglobin Beta Chain Splicing at IVS2 705 locus (AID 930).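 Further: HeLa cells stably expressing the EGFP-705 splicing reporter; GFP fluorescence per well restored by corrected splicing of the IVS2-705 intron in EGFP; % of control where 0% means no effect.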 The following applies: HeLa EGFP-705 splicing reporter, GFP fluorescence, 48 h; series mostly up to 38.3 µM. A digest of the protocol: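 Read-out: total peak GFP fluorescence per well (488 nm excitation, 500-520 nm emission) by laser-scanning cytometry. Cells: HeLa EGFP-705 splicing reporter, 2 days compound exposure in Optimem/2% FCS.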

The nature of experiment [13]: qHTS Assay for Lipid Storage Modulators (AID 1519; calls by dose curve). Conditions: Drosophila S3 cells, BODIPY lipid droplet/cell ratio, laser cytometry, cells loaded with oleic acid; for activity change, negative = inhibition: at 57.5 µM (top of the series). A digest of the protocol:
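Cells seeded at 5,000 per well were treated with compounds over a concentration series and loaded with oleic acid (400 uM, as added). Lipid droplet fluorescence (488 nm excitation, 500-530 nm channel) was read by laser-scanning cytometry and normalized to 20 uM Triacsin C.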

In experiment [14] the target is Ubiquitin carboxyl-terminal hydrolase 1 (Homo sapiens) (UniProt O94782). The experiment can be described thus: Inhibitors of USP1/UAF1: Pilot qHTS (AID 504865).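 Further: rhodamine fluorescence freed from ubiquitin-rhodamine substrate followed over time; top concentration of the series differs between compounds; on the % scale 0 is the no-effect control and ±100 the full control effect; nearly all actives have a fitted effect of over 35% in size.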 The following applies: purified USP1/UAF1, Ub-rhodamine cleavage fluorescence; series mostly up to 54.9 µM. The method, boiled down:
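USP1/UAF1 complex (1nM) preincubated with compound 15 min at room temperature, then Ub-Rho substrate (150nM final) added. Fluorescence read kinetically at 480/540 nm, 6 reads every 60 seconds. Buffer: 50mM HEPES pH 7.8, 0.5mM EDTA, 0.1 mg/ml BSA, 1mM TCEP, 0.01% Tween-20.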

Experiment [15] concerns the target 3',5'-cyclic-AMP phosphodiesterase 4B (Homo sapiens) (UniProt Q07343). The experiment can be described thus: qHTS Assay for Inhibitors of PDE-IV (AID 607; active means well fitted activation curve with a large enough effect in the main read-out, with a control signal flat, not every such curve was filed as active; further: % of control where 0% means no effect). Conditions: HEK293 ACTOne CNG channel cells, membrane potential fluorescence; series mostly up to 22.9 µM. A digest of the protocol:
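The readout is membrane depolarisation from a cAMP-sensing CNG channel, detected with a potential dye at ex 535/em 590. Cells were HEK293-derived (endogenous PDE-IV) at 1000 cells/well, titrated up to 22.9 uM final.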

Experiment [16] addresses Cytochrome P450 2D6 (Homo sapiens) (UniProt P10635). The experiment can be described thus: qHTS Assay for Inhibitors and Substrates of Cytochrome P450 2D6 (AID 891). Further: potency means the concentration at half of the fitted maximal effect; nearly all actives have a fitted effect of over 60% in size. Conditions: recombinant CYP2D6, luciferin-ME EGE luminescence; series mostly up to 57.1 µM. The method, boiled down:
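Luminescent read-out of luciferin formed by 5 nM human CYP2D6 demethylating 30 uM Luciferin-ME EGE (Km level) over 60 min at room temperature after NADPH regeneration addition. Data normalized to full inhibition by 1.43 uM quinidine.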

Experiment [17] concerns the target Cytochrome P450 2C19 (Homo sapiens) (UniProt P33261). The experiment can be described thus: qHTS Assay for Inhibitors and Substrates of Cytochrome P450 2C19 (AID 899). Further: potency means the concentration at half of the fitted maximal effect; nearly all actives have a fitted effect of over 60% in size. The following applies: recombinant CYP2C19, luciferin-H EGE luminescence; series mostly up to 57.1 µM. A digest of the protocol: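 NADPH-dependent conversion of Luciferin-H EGE (10uM, at KM) by 5nM enzyme in 50mM KPO4, 60 min at 37C following 10 min compound preincubation. Stopped with luciferin detection buffer; luminescence read after 20 min.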

[18] abbreviates: measured here: cell count channel max response.
The mark [19] stands for this setting: measured here: lipid channel max response.

Results filed as inconclusive are left out. Activity calls are given as the source filed them. Unless noted, the call rests on the fitted dose curve; in most records, active means well fitted curve in the direction sought with a large enough effect; inconclusive means small, poorly fitted or top-dose-only effect, or another doubt; inactive means no such curve, though single readings can be large; an effect the other way counts as inactive or inconclusive.

Cytochrome P450 3A4 (Homo sapiens), sequence (P08684 whole entry, looked up): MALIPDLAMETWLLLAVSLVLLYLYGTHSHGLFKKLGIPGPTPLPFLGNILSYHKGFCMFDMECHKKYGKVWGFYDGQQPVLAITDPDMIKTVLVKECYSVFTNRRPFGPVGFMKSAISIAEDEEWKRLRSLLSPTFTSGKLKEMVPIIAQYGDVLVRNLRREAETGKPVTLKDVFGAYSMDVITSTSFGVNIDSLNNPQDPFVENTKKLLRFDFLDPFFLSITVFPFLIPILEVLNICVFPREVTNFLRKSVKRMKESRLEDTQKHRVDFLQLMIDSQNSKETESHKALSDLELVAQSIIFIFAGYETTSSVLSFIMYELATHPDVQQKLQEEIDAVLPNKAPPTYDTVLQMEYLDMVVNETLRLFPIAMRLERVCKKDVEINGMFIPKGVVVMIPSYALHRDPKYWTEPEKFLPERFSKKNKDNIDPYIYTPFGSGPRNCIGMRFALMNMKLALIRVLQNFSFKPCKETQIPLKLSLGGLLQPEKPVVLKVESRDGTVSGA
Cytochrome P450 1A2 (Homo sapiens), sequence (P05177 whole entry, looked up): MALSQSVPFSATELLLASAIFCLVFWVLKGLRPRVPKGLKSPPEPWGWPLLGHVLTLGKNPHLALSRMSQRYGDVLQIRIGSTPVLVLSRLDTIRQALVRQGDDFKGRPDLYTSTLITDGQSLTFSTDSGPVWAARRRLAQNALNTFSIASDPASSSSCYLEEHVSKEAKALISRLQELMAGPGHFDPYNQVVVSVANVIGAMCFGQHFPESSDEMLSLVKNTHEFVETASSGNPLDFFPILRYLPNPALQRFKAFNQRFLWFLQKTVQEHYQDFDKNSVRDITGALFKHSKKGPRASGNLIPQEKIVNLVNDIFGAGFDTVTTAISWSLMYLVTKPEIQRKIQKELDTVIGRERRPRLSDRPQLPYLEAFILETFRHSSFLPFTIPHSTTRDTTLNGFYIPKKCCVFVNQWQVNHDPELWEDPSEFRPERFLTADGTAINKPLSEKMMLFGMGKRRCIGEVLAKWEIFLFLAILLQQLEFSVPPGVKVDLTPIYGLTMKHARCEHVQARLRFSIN
Cytochrome P450 2C19 (Homo sapiens), sequence (P33261 whole entry, looked up): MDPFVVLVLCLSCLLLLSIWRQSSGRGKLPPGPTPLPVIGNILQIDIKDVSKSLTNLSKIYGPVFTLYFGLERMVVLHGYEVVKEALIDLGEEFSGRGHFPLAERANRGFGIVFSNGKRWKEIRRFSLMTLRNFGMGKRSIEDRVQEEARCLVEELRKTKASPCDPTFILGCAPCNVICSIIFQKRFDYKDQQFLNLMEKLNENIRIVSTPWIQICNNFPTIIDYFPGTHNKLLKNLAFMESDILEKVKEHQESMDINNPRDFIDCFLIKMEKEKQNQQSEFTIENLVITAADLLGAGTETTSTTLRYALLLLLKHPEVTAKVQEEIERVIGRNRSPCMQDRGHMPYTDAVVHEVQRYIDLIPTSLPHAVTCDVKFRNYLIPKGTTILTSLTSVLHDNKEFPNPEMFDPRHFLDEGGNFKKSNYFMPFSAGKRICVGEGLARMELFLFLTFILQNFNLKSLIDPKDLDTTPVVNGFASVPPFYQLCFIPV
Lysosomal acid glucosylceramidase (Homo sapiens), sequence (P04062 whole entry, looked up): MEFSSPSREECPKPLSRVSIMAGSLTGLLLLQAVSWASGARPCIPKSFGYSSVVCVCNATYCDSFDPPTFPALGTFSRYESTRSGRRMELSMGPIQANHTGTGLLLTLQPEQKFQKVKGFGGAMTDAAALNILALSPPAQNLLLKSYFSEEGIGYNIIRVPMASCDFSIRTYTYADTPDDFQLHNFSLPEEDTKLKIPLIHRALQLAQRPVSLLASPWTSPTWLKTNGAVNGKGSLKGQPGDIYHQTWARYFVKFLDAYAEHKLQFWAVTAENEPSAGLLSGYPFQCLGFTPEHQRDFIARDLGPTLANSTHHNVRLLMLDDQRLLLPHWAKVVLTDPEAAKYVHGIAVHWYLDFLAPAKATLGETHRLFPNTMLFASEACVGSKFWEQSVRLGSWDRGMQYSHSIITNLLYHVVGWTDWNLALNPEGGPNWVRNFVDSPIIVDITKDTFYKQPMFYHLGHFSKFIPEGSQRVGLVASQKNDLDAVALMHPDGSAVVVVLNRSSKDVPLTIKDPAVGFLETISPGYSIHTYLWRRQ
Glucocorticoid receptor (Homo sapiens), sequence (P04150 whole entry, looked up, the tested form may be a part): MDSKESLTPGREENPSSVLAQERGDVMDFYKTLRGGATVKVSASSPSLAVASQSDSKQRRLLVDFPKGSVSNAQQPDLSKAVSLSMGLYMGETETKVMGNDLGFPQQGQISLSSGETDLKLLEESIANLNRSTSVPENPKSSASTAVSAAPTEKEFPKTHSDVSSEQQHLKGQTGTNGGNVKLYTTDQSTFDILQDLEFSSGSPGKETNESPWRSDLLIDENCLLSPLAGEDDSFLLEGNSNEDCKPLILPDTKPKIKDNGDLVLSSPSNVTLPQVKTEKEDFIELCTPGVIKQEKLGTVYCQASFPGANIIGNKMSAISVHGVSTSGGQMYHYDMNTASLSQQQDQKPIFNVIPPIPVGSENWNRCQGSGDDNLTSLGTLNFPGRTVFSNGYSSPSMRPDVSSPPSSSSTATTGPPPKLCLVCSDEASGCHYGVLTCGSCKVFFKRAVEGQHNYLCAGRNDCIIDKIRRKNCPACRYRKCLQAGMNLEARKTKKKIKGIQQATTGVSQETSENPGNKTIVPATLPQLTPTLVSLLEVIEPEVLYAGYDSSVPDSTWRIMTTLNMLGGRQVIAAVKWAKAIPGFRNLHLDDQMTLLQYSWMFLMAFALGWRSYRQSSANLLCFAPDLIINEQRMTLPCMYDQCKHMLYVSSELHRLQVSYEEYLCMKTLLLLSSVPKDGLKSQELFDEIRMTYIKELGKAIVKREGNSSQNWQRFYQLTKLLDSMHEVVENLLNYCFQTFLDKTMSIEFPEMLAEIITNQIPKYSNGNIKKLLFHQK
3',5'-cyclic-AMP phosphodiesterase 4B (Homo sapiens), sequence (Q07343 whole entry, looked up): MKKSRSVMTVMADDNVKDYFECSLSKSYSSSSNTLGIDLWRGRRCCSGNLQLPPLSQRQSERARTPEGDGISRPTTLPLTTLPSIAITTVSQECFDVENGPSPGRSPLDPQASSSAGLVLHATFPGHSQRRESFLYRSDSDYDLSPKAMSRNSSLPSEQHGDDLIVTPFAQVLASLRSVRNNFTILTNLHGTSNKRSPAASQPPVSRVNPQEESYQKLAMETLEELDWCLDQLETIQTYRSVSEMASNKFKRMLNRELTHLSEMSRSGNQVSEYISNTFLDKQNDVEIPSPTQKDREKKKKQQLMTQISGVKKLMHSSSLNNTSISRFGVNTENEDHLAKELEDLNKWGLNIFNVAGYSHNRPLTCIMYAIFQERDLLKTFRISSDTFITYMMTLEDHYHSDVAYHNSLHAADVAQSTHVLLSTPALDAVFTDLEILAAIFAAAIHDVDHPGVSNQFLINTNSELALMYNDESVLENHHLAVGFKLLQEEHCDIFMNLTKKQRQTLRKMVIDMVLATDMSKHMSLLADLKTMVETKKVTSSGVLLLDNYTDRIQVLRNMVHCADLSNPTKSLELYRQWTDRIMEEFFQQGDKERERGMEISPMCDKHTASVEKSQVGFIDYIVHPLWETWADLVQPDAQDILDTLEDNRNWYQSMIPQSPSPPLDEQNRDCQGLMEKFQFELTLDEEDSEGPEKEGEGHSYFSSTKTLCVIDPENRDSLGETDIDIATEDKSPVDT
Ubiquitin carboxyl-terminal hydrolase 1 (Homo sapiens), sequence (O94782 whole entry, looked up): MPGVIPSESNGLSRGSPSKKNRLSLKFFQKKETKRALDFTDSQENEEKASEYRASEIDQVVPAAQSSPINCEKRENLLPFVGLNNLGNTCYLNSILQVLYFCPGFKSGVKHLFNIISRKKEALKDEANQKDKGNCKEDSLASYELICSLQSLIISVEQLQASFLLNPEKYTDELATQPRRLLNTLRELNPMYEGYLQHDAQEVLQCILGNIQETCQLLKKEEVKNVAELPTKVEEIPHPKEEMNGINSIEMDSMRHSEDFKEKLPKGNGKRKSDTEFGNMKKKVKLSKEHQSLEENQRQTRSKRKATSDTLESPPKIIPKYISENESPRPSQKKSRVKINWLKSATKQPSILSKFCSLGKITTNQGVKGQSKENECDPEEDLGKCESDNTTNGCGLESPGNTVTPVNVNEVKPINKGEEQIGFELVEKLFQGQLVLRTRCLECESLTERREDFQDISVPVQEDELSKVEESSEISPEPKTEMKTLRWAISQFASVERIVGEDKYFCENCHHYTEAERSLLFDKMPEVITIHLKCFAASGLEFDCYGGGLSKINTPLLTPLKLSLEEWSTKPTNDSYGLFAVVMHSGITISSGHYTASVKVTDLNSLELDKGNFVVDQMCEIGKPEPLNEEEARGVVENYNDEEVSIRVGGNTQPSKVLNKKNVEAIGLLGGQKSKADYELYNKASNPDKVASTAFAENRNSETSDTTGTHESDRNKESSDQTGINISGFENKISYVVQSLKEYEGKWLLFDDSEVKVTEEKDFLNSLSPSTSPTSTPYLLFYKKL
Cytochrome P450 2D6 (Homo sapiens), sequence (P10635 whole entry, looked up): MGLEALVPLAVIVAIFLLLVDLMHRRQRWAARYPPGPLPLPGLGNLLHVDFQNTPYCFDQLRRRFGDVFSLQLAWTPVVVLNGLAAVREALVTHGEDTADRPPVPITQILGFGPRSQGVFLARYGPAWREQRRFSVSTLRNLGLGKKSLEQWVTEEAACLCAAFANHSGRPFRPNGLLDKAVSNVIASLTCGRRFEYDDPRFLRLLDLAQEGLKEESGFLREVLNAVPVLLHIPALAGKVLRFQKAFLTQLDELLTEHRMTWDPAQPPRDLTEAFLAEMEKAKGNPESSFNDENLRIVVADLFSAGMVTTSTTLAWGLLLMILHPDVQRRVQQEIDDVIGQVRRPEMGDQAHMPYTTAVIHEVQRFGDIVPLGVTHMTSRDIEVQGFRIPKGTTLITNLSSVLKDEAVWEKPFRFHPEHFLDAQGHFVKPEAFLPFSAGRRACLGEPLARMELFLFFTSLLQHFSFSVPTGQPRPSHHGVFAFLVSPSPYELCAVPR

In the case of `CS(=O)(=O)Nc1cccc(-c2nc(N3CCOCC3)c3ccccc3n2)c1`, the Potency in [1] is > 11.4 µM (inactive); in [3], 5.01 µM (active); in experiment [6] it was > 46 µM (inactive); in [7] it was > 46 µM (inactive); in experiment [9], 1.58 µM (active). Moreover, the values for the activity change, negative = inhibition in experiment [2], in experiment [4] and in experiment [13] were -11.2% (inactive), 27.4% (inactive) and 2.88% (inactive), respectively. In addition, the activity, negative = inhibition in experiment [5] was -10.3% (inactive). In addition, the Potency entry in [8], in experiment [10], in experiment [11] and in experiment [14] was “inactive” throughout. The call in experiment [12] was inactive. Besides, the max response in [13] (setting [18]) was -24.3%; in experiment [13] (setting [19]) it was -22%.
In the case of `COCC(=O)N1CCC2(CCN(Cc3ccncc3)CC2)CC1`, the Potency is > 11.4 µM (inactive) in experiment [1]; 10 µM (active) in experiment [3]; > 46 µM (inactive) in experiment [7]; 6.31 µM (active) in [16]; 0.0251 µM (active) in [17]. Also, the activity change, negative = inhibition in [2] is 5.27% (inactive); in experiment [4], -6.67% (inactive); in experiment [13] it was 3.65% (inactive). Also, the activity, negative = inhibition in experiment [5] was 1.05% (inactive). For the same compound, the Potency result in experiment [8] and in experiment [15] was “inactive” throughout. Further, the max response in experiment [13] (setting [18]) was 13.5%; in experiment [13] (setting [19]), 19.1%.
In the case of `Cc1cccc(CNc2nc(-c3cccc(NS(C)(=O)=O)c3)nc3ccccc23)c1`, the Potency in experiment [1] was > 11.4 µM (inactive); in experiment [3] it was 15.8 µM (active); in [6], > 46 µM (inactive); in [7], > 46 µM (inactive); in experiment [9], 5.01 µM (active); in experiment [17], 2.51 µM (active). In addition, the activity change, negative = inhibition in experiment [2] was -27.3% (inactive); in [4] it was -6.18% (inactive); in experiment [13] it was 1.31% (inactive). For the same compound, the activity, negative = inhibition in experiment [5] is -23% (inactive). Further, the Potency result in experiment [8], in experiment [10] and in experiment [11] was “inactive” each time. In addition, the max response was -11.9% in [13] (setting [18]) and -11.1% in [13] (setting [19]).
With `CN(Cc1ccco1)c1ccnc(-c2cccc(NS(C)(=O)=O)c2)n1`, the Potency in experiment [1] is > 11.4 µM (inactive); in [3] it was 1.26 µM (active); in experiment [6], > 46 µM (inactive); in experiment [7], > 46 µM (inactive); in experiment [9] it was 6.31 µM (active). Also, the activity change, negative = inhibition is -9.76% (inactive) in experiment [2], -2.37% (inactive) in experiment [4] and 9.05% (inactive) in experiment [13]. The activity, negative = inhibition in experiment [5] is 2.34% (inactive). Moreover, the Potency result in experiment [8], in experiment [15], in experiment [10], in experiment [11] and in [14] was “inactive” each time. Moreover, the result in [12] was inactive. Further, the max response worked out at 18.7% in experiment [13] (setting [18]) and 26.7% in experiment [13] (setting [19]).
`COc1ccc2[nH]cc(CCNc3ncnc4ccc(-c5ccc(C(=O)N(C)C)cc5)cc34)c2c1`: the Potency in [1] was > 11.4 µM (inactive); in [3], 12.6 µM (active); in experiment [6], > 46 µM (inactive); in [7], > 46 µM (inactive); in [9], 2.51 µM (active); in [17], 7.94 µM (active). The values for the activity change, negative = inhibition in experiment [2], in experiment [4] and in [13] were -28% (inactive), 5.5% (inactive) and 0.717% (inactive), respectively. The activity, negative = inhibition in [5] was -28.2% (inactive). In addition, the Potency result in experiment [8], in experiment [15], in experiment [10] and in experiment [11] was “inactive” throughout. For the same compound, the compound was classed as inactive in [12]. Moreover, the max response in experiment [13] (setting [18]) and in experiment [13] (setting [19]) was -23.3% each time.
